Compound activity (PubChem BioAssay)
Shiga toxin inh = Shiga toxin inhibition | Vero cells, Shiga toxin protein synthesis inhibition reporter | inhibition, % at 38.7 µM | 290,000 tested, 9.2% active | AID 2315; in the data active = inhibition mostly above about 28%, no sharp cut-off; inactive = mostly below about 43%
CHX counter = counter-screen for Shiga toxin inhibitors: cycloheximide protein synthesis inhibition. cell reporter, cycloheximide protein synthesis inhibition counterscreen. max response, %. 300,000 tested, 12% active. AID 2314; in the data active = max response mostly above about 13%, no sharp cut-off; inactive = mostly below about 14%; note: read at 38.3 µM for the half of the compounds with a filed dose
Pf growth 48h = P. falciparum growth inhibition at 48 hours (one generation); Potency, µM (top dose mostly 28.7 µM), usual class: inhibitors; AID 504832; P. falciparum luciferase growth in erythrocytes, 48 h; 310,000 tested, 5.9% active
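First compound was added to culture medium, then infected red cells at 0.1% parasitemia and 2% hematocrit (final). After incubation at 37 C under 5% CO2, luciferase detection reagent was dispensed and light output recorded.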
Pf growth 96h = P. falciparum growth inhibition at 96 hour, primary screen for plastid delayed-death inhibitors. P. falciparum luciferase reporter growth, 96 h. Potency, µM (top dose mostly 28.7 µM), actives largely listed as inhibitors. 320,000 tested, 6.9% active
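P. falciparum expressing integrated firefly luciferase grown in erythrocytes (2% hematocrit, 0.05% parasitemia final) with compounds for 96 hours at 37 C, 5% CO2. Growth inhibition read as loss of luminescence after adding luciferase detection reagent.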
A number is an active result; . = inactive; ? = inconclusive; / = not tested or not shown; [ ] = another dose, or the depositor's remark. Rows were chosen to be rich in hits. Some 21% of all compounds tested hit in one or more screens of this group. Unless noted, calls come from the whole dose curve; as a rule, active = well fitted inhibition curve with a large enough effect; inconclusive = small, poorly fitted or top-dose-only effect, or another doubt; inactive = no such curve, though single readings can be large or run the other way.

SMILES | Shiga toxin inh | CHX counter | Pf growth 48h | Pf growth 96h
C=C(C)/C=N/NC(=S)Nc1ccc(S(=O)(=O)N2CCOCC2)cc1 | . | . | ? | ?
Fc1cccc(-c2cc3nc4c(c(NCc5ccco5)n3n2)CCCC4)c1 | 87 | 39 | . | .
CCOC(=O)c1ccc(Nc2nc(N)c3cc(OC)c(OC)cc3n2)cc1 | . | . | 1µM | .
Cc1oc2c(O)c(O)ccc2c(=O)c1-c1cnn(-c2ccccc2)c1 | . | . | ? | .
CC(=O)Nc1ccc(S(=O)(=O)N2CCN(S(=O)(=O)c3ccc(NC(C)=O)cc3)CC2)cc1 | . | . | . | .
Nc1nc2[nH]cc(CCc3ccc(C(=O)NC(CCC(=O)O)C(=O)O)cc3)c2c(=O)[nH]1 (stereo not drawn) | / | / | 0.67µM | 1.3µM
Cc1cc(C)c(C#N)c(N2CCN(c3ccccc3)CC2)n1 | . | . | . | .
COCCNC(=O)C(=O)NCC1OCCN1S(=O)(=O)c1ccc(F)cc1 (stereo not drawn) | . | . | . | .
Cc1cccc(C(=O)Oc2ccc(/C=N/O)cc2)c1 | 45.0 | 47.7 | . | ?
COc1ccc(-c2nnc(SCC(=O)c3cccs3)o2)cc1 | 95 | 29 | . | .
CC(Sc1nnc(-c2ccccc2F)n1C)C(=O)NC1CCCCC1 (stereo not drawn) | / | / | . | .
CCC(C)(C)NC(=O)C(c1ccncc1)N(Cc1cccs1)C(=O)Cn1nnc2ccccc21 (stereo not drawn) | . | . | ? | 12µM
CN1CCC(N(C)S(=O)(=O)c2ccc(NC(=O)COc3cccc(C(F)(F)F)c3)cc2)CC1 | / | / | ? | 13.1µM
O=C(Nc1ccc(F)c(F)c1)c1oc2ccccc2c1NC(=O)C1CCCO1 (stereo not drawn) | . | . | . | ?
Cc1ccc(-n2nc3ccc(NC(=O)C(C)C)cc3n2)cc1 | 119 | 54 | . | .
CCC(C)NC(=O)c1cc(OC)c(OC)c(OC)c1 (stereo not drawn) | . | . | . | 2.3µM
Cc1ccc2nc(COC(=O)CNC(=O)c3ccccc3)cn2c1 | / | / | . | .
Cc1onc(-c2ccccc2Cl)c1C(=O)Nc1nc2c(s1)CCCC2 | 127 | 69 | ? | ?
COc1ccc(C(O)(CCc2ccccc2)CCN2CCCCC2)cc1 (stereo not drawn) | . | . | ? | .
CCC(C)C(=O)OC1CCC=C2C=CC(C)C(CCC3CC(O)CC(=O)O3)[C@@H]21 (stereo partly drawn) | / | / | . | .
OCc1ncc(-c2ccccc2)s1 | . | . | . | .
Cc1cc(C)c2nc3sc(C(=O)N4CCOCC4)c(N)c3cc2c1 | 101 | 29 | . | .
CC(C)(C)NS(=O)(=O)c1ccc(CCC(=O)NCc2ccco2)cc1 | . | . | . | 12µM
CC(C)C1Oc2ccccc2N(CC(=O)NC2CCCCC2)C1=O (stereo not drawn) | . | . | . | .
CCN1CCN(C(=S)Nc2ccc3nc(N4CCN(CC)CC4)cc(C)c3c2)CC1 | . | . | 6.6µM | .
SMILES | Shiga toxin inh | CHX counter | Pf growth 48h | Pf growth 96h
CC(C)c1ccc2[nH]c3c(c2c1)[C@@H]1CCN2C(=O)CCC[C@H](C3)[C@H]12 | 35 | 22 | . | ?
Cc1c(NC(=O)c2ccc([N+](=O)[O-])o2)cccc1-c1nc2ncccc2o1 | . | . | 12µM | .
CCOc1ccc(NC(=O)CN(C)C(=O)c2ccc(=O)[nH]c2)cc1OCC | . | . | . | .
COC(=O)c1ccc(COc2ccccc2OC)o1 | . | . | . | .
COc1ccc(-c2nn(-c3ccccc3)cc2C(=O)N2CCOCC2)cc1 | . | . | . | ?
CCn1cc(CNC(=O)c2ccc3nc(Cc4ccc(OC)cc4)oc3c2)cn1 | . | 20 | . | ?
Cc1nc(NC(=O)/C=C/c2ccc(C(C)(C)C)cc2)sc1C(=O)N(C)C | . | . | ? | .
Cc1csc(NC(=O)CS(=O)(=O)c2ccccc2)n1 | 48 | 28 | .[5.75 µM] | ?
COC(=O)c1ccccc1NC(=O)c1cccnc1 | / | . | ? | .
CN(CC(=O)NC1CC1)S(=O)(=O)c1ccc(Br)cc1 | . | . | 8.28µM | .
COc1ccccc1/C=C/C(=O)Nc1cccc(C(C)=O)c1 | 65 | 45 | . | .
O=C(Nc1sc2c(c1C(=O)O)CCC2)c1cccs1 | 115 | 48 | . | .[5.75 µM]
CCOC(=O)Nc1ccc2c(c1)N(CCCN(C)C)c1ccccc1CC2 | . | . | ? | 13µM
O=C(NCCc1ccccn1)c1cc2ccccc2o1 | 84 | 49 | . | .
NNC(=O)/C(=C/c1cccs1)NC(=O)c1ccccc1Cl | . | . | . | .
O=C(CSc1nc2ccccc2c(=O)[nH]1)Nc1ccc(N2CCOCC2)c(Cl)c1 | . | . | . | .
COc1ccc(-c2cc3ccc(OC(C)C(=O)O)cc3oc2=O)cc1 (stereo not drawn) | . | 13 | . | ?
CN1CCN(S(=O)(=O)c2ccc(Cc3ccc(S(=O)(=O)N4CCN(C)CC4)cc3)cc2)CC1 | . | . | ? | 12µM
O=C(COC(=O)c1ccc(Br)cc1)NC(=O)NCc1ccccc1 | / | / | . | .
CC(C(=O)N1CCc2ccccc21)n1cnc2c1c(=O)n(C)c(=O)n2C (stereo not drawn) | / | / | . | .
Nc1c(C(=O)O)cnn1-c1ccc([N+](=O)[O-])cc1 | . | . | . | .
CSc1ncccc1C(=O)OCc1c(F)cccc1Cl | 91 | 21 | . | .
Cc1ccc(-c2csc(NC(=O)CN3CCOCC3)n2)cc1C | . | 21 | . | .
CC(C)(C)c1ccc(C(=O)OCC(=O)N2CCC(c3ccccc3)=N2)cc1 | / | / | . | ?
CC(=O)Nc1ccc(S(=O)(=O)N2CCN(C(=O)c3ncoc3-c3cccc(F)c3)CC2)cc1 | . | . | . | .
SMILES | Shiga toxin inh | CHX counter | Pf growth 48h | Pf growth 96h
Cc1ccccc1OCCOc1cccc(/C=N/NC(=O)Cc2nnc(N)s2)c1 | 137 | 38 | . | .
O=C(CNC(=O)C1CCCCC1)NC1CCCCC1 | . | . | . | ?
CCCCN(c1ccccc1)S(=O)(=O)c1ccc2c(c1)CCN2C(=O)CCC(=O)O | . | . | ? | 9.3µM
CCCCOc1ccc(C(=O)Nc2ccc(OCC(=O)N3CCOCC3)cc2)cc1 | 51 | 26 | . | ?
c1cncc(-c2nc3ccccn3c2Nc2ccc3c(c2)OCCO3)c1 | . | . | / | .
COc1ccc2nc(NC(=O)c3cc(S(=O)(=O)N4CCOCC4)ccc3C)sc2c1 | . | . | . | /
NS(=O)(=O)c1ccc(NC(=O)NC2CC(=O)N(c3ccc4c(c3)OCCO4)C2)cc1 (stereo not drawn) | / | / | . | .
COc1ccc(OC)c(CCNC(=O)CCCC(=O)n2ncc3cc(C)ccc32)c1 | . | . | . | .
CC(C)(CCCCCCCCCCC(C)(C)CC(=O)O)CC(=O)O | . | . | / | /
